Results: PubChem BioAssay (NCATS)
Where “and” joins values, the source holds several entries; their conditions need not be identical. Equal entries are not always repeated. Inconclusive results are not listed. Calls of active or inactive are those of the source. The call rests on the fitted dose curve; in most records, active means well fitted curve in the direction sought with a large enough effect; inconclusive means small, poorly fitted or top-dose-only effect, or another doubt; inactive means no such curve, though single readings can be large; an effect the other way counts as inactive or inconclusive.

Legend:
KB-3-1 = test: Cytotoxic Profiling of Annotated Libraries Using Quantitative High-Throughput Screening (AID 1296008); details: Five cell lines viability, CellTiter-Glo ATP luminescence, 48-72 h; max response: hits give low values; further: nearly all actives have a fitted effect of over 60% in size
Method in brief: (§1)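 Cells exposed to compounds for 48 or 72 hr at 37 degrees Celsius. Viability read as ATP-coupled luminescence with CellTiter-Glo after 10 min at room temperature.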

NIH3T3 [1] = test: as above; details: Five cell lines viability, CellTiter-Glo ATP luminescence, 48-72 h; max response: hits give low values
Method in brief: as §1

MCC-13 = test: qHTS assay to identify novel small-molecules to repurpose for Merkel cell carcinoma treatment (AID 1296009); details: MCC and control cell lines, CellTiter-Glo viability, 72 h; series mostly up to 46 µM; further: nearly all actives have a fitted effect of over 60% in size
Method in brief: (§2)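 CellTiter-Glo luminescence after 72 hr compound exposure at 37 degree celsius gave cell viability. Libraries NPC and MIPE were run as 8- and 11-point dose responses; RLUs normalized to DMSO (negative) and no-cell (cytotoxicity) controls.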

MCC-26 = test: as above; details: MCC and control cell lines, CellTiter-Glo viability, 72 h; series mostly up to 46 µM
Method in brief: as §2

MKL-1 = test: as above; details: MCC and control cell lines, CellTiter-Glo viability, 72 h; series mostly up to 46 µM
Method in brief: as §2

UISO = test: as above; details: MCC and control cell lines, CellTiter-Glo viability, 72 h; series mostly up to 46 µM
Method in brief: as §2

WaGa = test: as above; details: MCC and control cell lines, CellTiter-Glo viability, 72 h; series mostly up to 46 µM
Method in brief: as §2

C33A = test: Primary qHTS to identify gynecologic anti-cancer compounds using libraries of approved drugs and bioactive compounds (AID 1345084); details: Gynecologic cancer cell panel viability, ATPlite luminescence, 48 h; series mostly up to 57.5 µM; further: nearly all actives have a fitted effect of over 55% in size
Method in brief: (§3)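 Cytotoxicity screen measuring ATP content by luciferase luminescence. Each compound is applied at five concentrations for 48 h at 37 C with 5% CO2.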

CAOV3 = test: as above; details: Gynecologic cancer cell panel viability, ATPlite luminescence, 48 h; series mostly up to 57.5 µM
Method in brief: as §3

CASKI = test: as above; details: Gynecologic cancer cell panel viability, ATPlite luminescence, 48 h; series mostly up to 57.5 µM
Method in brief: as §3

Es-2 = test: as above; details: Gynecologic cancer cell panel viability, ATPlite luminescence, 48 h; series mostly up to 57.5 µM
Method in brief: as §3

HeLa = test: as above; details: Gynecologic cancer cell panel viability, ATPlite luminescence, 48 h; series mostly up to 57.5 µM
Method in brief: as §3

Hek293T = test: as above; details: Gynecologic cancer cell panel viability, ATPlite luminescence, 48 h, control line for the selectivity index; series mostly up to 57.5 µM
Method in brief: as §3

JEG-3 = test: as above; details: Gynecologic cancer cell panel viability, ATPlite luminescence, 48 h; series mostly up to 57.5 µM
Method in brief: as §3

OV90 = test: as above; details: Gynecologic cancer cell panel viability, ATPlite luminescence, 48 h; series mostly up to 57.5 µM
Method in brief: as §3

MKL-2 = test: qHTS assay to identify novel small-molecules to repurpose for Merkel cell carcinoma treatment (AID 1296009); details: MCC and control cell lines, CellTiter-Glo viability, 72 h; series mostly up to 46 µM; further: nearly all actives have a fitted effect of over 60% in size
Method in brief: as §2

NIH3T3 [2] = test: as above; details: MCC and control cell lines, CellTiter-Glo viability, 72 h; at 44.8 µM (top of the series) unless noted
Method in brief: as §2
On the % scale 0 is the no-effect control and ±100 the full control effect.

COc1cc(CCN)cc(OC)c1OC
inactive: max response (KB-3-1) 2.38% | max response (NIH3T3 [1]) -22.5% | outcome (MCC-13) | Potency (MCC-26) | Potency (MKL-1) | Potency (UISO) | Potency (WaGa) | Potency (C33A) | outcome (CAOV3) | outcome (CASKI) | Potency (Es-2) | Potency (HeLa) | outcome (Hek293T) | outcome (JEG-3) | Potency (OV90)

C[C@H]1[C@@H]2Cc3ccc(O)cc3[C@@]1(C)CCN2C
inactive: max response (KB-3-1) -22% | outcome (NIH3T3 [1]) | outcome (MCC-13) | Potency (MCC-26) | Potency (MKL-1) | Potency (MKL-2) | outcome (NIH3T3 [2]) inactive [at 231 µM] | Potency (UISO) | Potency (WaGa) | Potency (C33A) | outcome (CASKI) | Potency (Es-2) | Potency (HeLa) | outcome (Hek293T) | outcome (JEG-3)

NC(=O)CS(=O)C(c1ccccc1)c1ccccc1 (stereo unspecified)
inactive: max response (KB-3-1) 3.03% | max response (NIH3T3 [1]) -4.5% | outcome (MCC-13) | Potency (MCC-26) | Potency (MKL-1) | Potency (MKL-2) | Potency (UISO) | Potency (WaGa) | Potency (C33A) | outcome (CASKI) | Potency (Es-2) | Potency (HeLa) | outcome (Hek293T) | outcome (JEG-3)

COc1c2c(cc3c1OCO3)CCN(C)C2
inactive: max response (KB-3-1) 5.77% | max response (NIH3T3 [1]) -8.45% | outcome (MCC-13) | Potency (MCC-26) | Potency (MKL-1) | Potency (MKL-2) | Potency (UISO) | Potency (WaGa) | Potency (C33A) | outcome (CAOV3) | outcome (CASKI) | Potency (Es-2) | Potency (HeLa) | outcome (Hek293T) | outcome (JEG-3) | Potency (OV90)

CCN(CC)C(=O)[C@@H]1C=C2c3cccc4[nH]cc(c34)C[C@H]2N(C)C1
inactive: max response (KB-3-1) 1.43% and -14.9% | outcome (MCC-13) | Potency (C33A) | outcome (CAOV3) | outcome (CASKI) | Potency (Es-2) | Potency (HeLa) | outcome (Hek293T) | outcome (JEG-3)

c1ccc2c(c1)sc1ccccc12
inactive: max response (KB-3-1) -1.3% | outcome (NIH3T3 [1]) | outcome (MCC-13) | Potency (MCC-26) | Potency (MKL-1) | Potency (MKL-2) | outcome (NIH3T3 [2]) | Potency (UISO) | Potency (WaGa) | Potency (C33A) | outcome (CASKI) | Potency (Es-2) | Potency (HeLa) | outcome (Hek293T) | outcome (JEG-3) | Potency (OV90)

[N-]=[N+]=CC(=O)OC[C@H](N)C(=O)O
inactive: max response (KB-3-1) -24.6% | max response (NIH3T3 [1]) -9.9% | outcome (MCC-13) | Potency (MKL-1) | Potency (MKL-2) | Potency (UISO) | Potency (WaGa) | Potency (C33A) | outcome (CAOV3) | outcome (CASKI) | Potency (Es-2) | Potency (HeLa) | outcome (Hek293T) | outcome (JEG-3) | Potency (OV90)

CCCCC/C=C\C/C=C\C/C=C\C/C=C\CCCC(=O)NCC(=O)O
inactive: max response (KB-3-1) -17.5% | outcome (NIH3T3 [1]) | outcome (MCC-13) | Potency (MCC-26) | Potency (MKL-1) | outcome (NIH3T3 [2]) | Potency (UISO) | Potency (WaGa) | Potency (C33A) | outcome (CAOV3) | outcome (CASKI) | Potency (Es-2) | Potency (HeLa) | outcome (Hek293T) | outcome (JEG-3) | Potency (OV90)

CN(C)CCc1c[nH]c2cccc(OP(=O)(O)O)c12
inactive: max response (KB-3-1) -1.8% | max response (NIH3T3 [1]) -11.6% | outcome (MCC-13) | Potency (MKL-1) | Potency (MKL-2) | Potency (UISO) | Potency (WaGa) | Potency (C33A) | outcome (CAOV3) | outcome (CASKI) | Potency (Es-2) | Potency (HeLa) | outcome (Hek293T) | outcome (JEG-3) | Potency (OV90)

Nc1nc(N)nc(NC2CC2)n1
inactive: max response (KB-3-1) 8.79% | max response (NIH3T3 [1]) -2.48% | outcome (MCC-13) | Potency (MCC-26) | Potency (MKL-1) | Potency (MKL-2) | Potency (UISO) | Potency (WaGa) | Potency (C33A) | outcome (CAOV3) | outcome (CASKI) | Potency (Es-2) | Potency (HeLa) | outcome (Hek293T) | outcome (JEG-3) | Potency (OV90)

C#C[C@]1(O)CC[C@H]2[C@@H]3CCC4=CC(=O)CC[C@]4(C)[C@H]3CC[C@@]21C
inactive: max response (KB-3-1) -5.39% and -1.95% | max response (NIH3T3 [1]) 4.32% | outcome (MCC-13) | Potency (MKL-1) | Potency (MKL-2) | Potency (UISO) | Potency (WaGa) | Potency (C33A) | outcome (CASKI) | Potency (Es-2) | Potency (HeLa) | outcome (Hek293T) | outcome (JEG-3) | Potency (OV90)

COP(=S)(OC)Oc1ccc(SC)c(C)c1
inactive: max response (KB-3-1) -16.5% | max response (NIH3T3 [1]) -0.878% | outcome (MCC-13) | Potency (MCC-26) | Potency (MKL-1) | Potency (MKL-2) | Potency (UISO) | Potency (WaGa) | Potency (C33A) | outcome (CASKI) | Potency (Es-2) | Potency (HeLa) | outcome (Hek293T) | outcome (JEG-3) | Potency (OV90)
